Measured values published in PubChem BioAssay AID1159580 (chemical genetic matrix, 2015).
Among all 5,500 compounds or so, about 2,000 (36%) were called active. Roughly 18% stayed inconclusive and do not appear here. No stated cut-off is given here; in the data, active means normalized growth mostly below about 0.91 (no sharp cut-off); inconclusive means no clear call, values can overlap the other calls; inactive means mostly above about 0.92. The list shows a part of the results.

Assay: chemical genetic growth profiling, strain panel (AID 1159580);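 further: tested at 20 µM; growth read once vehicle control cultures reached saturation at 30 °C; 1 = growth at the plate median or of vehicle wells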
Details: S. cerevisiae deletion strains, growth OD

Measured: normalized growth

c1ccc(N=Nc2ccc(Nc3ccccc3)cc2)cc1
inactive: locus YDL101C, strain DUN1, stronger effect = lower value 0.977 | locus YDR150W, strain NUM1, stronger effect = lower value 0.906 | locus YGR229C, strain SMI1, stronger effect = lower value 0.984 | locus YLR058C, strain SHM2 (second series), stronger effect = lower value 0.964 | locus YNL322C, strain KRE1, stronger effect = lower value 1 | locus YPR135W, strain CTF4, stronger effect = lower value 0.748
active: locus YAL013W, strain DEP1, stronger effect = lower value 0.916 | locus YBR229C, strain ROT2, stronger effect = lower value 0.823 | locus YCL061C, strain MRC1, stronger effect = lower value 0.89 | locus YDL134C, strain PPH21, stronger effect = lower value 0.825 | locus YEL061C, strain CIN8, stronger effect = lower value 0.74 | locus YGR078C, strain PAC10, stronger effect = lower value 0.897 | locus YHR030C, strain SLT2, stronger effect = lower value 0.57 | locus YHR087W, strain rtc3, stronger effect = lower value 0.751 | locus YJR043C, strain POL32, stronger effect = lower value 0.91 | locus YJR075W, strain HOC1, stronger effect = lower value 0.754 | locus YLR039C, strain RIC1, stronger effect = lower value 0.425 | locus YLR085C, strain ARP6, stronger effect = lower value 0.389 | locus YLR262C, strain YPT6, stronger effect = lower value 0.37 | locus YML094W, strain GIM5, stronger effect = lower value 0.812 | locus YMR219W, strain ESC1, stronger effect = lower value 0.92 | locus YMR263W, strain SAP30, stronger effect = lower value 0.9 | locus YMR307W, strain GAS1, stronger effect = lower value 0.405 | locus YNL128W, strain TEP1, stronger effect = lower value 0.913 | locus YNL153C, strain GIM3, stronger effect = lower value 0.914 | locus YNL298W, strain CLA4 (second series), stronger effect = lower value 0.79 | locus YNR030W, strain Alg12, stronger effect = lower value 0.737 | locus YPL055C, strain LGE1, stronger effect = lower value 0.626 | locus YPL241C, strain CIN2, stronger effect = lower value 0.75
